# From PubChem
# A selection: hits, their analogues and other compounds. The true share with any hit is near 2.8%.
# GLP1R inv ag: GLP-1 receptor (human) inverse agonism. P43220. Potency, µM (top dose mostly 38.3 µM), without a hit: at the top dose activity change, negative = inhibition, usual class: inhibitors. actives 1.6% (n = 410,000). HEK293 GLP-1R CRE-luciferase, luminescence, 24 h; GLP-1R form is constitutively active; note: potency is the fitted concentration of half-maximal effect; % is set by controls: 0 for no effect and ±100 for the full control effect; nearly all actives have a fitted effect of over 55% in size
#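 Assay principle: reduced luminescence from a cAMP-responsive reporter in HEK293 cells co-expressing a constitutively active GLP-1R. Conditions: 24 hr compound incubation, 37 deg C, 5% CO2.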
# KCNH2 3.1 inh: blocks the human KCNH2 3.1 channel isoform. actives 0.95% (n = 340,000). activity change, % (tested at about 1.8 µM). U2OS KCNH2 3.1, thallium flux FluxOr; stronger effect = lower value. AID 720553;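 active = maximum activity change below -70%; inconclusive = maximum activity change from -70% to -50%; inactive = maximum activity change above -50%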;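 note: thallium influx rate constant from kinetic fluorescence after stimulation buffer; % is set by controls: 0 for no effect and ±100 for the full control effect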
#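 Steps: virus added to U2OS suspension (4 h, RT, dark); medium with 10% FBS added, cells plated, 37 C overnight; FluxOr/Red40 loading buffer 45 min RT; stimulation buffer, 2 min kinetic read; rate constant normalized.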
# HEK293 tox: cytotoxicity in counter-screen for GLP-1R inverse agonists; actives 0.13% (n = 410,000); Potency, µM (highest dose often 38.3 µM), without a hit: top-dose activity change, negative = inhibition, most hits filed as inhibitors; HEK293 cAMP-luciferase reporter cells, luminescence, 24 h;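 note: loss of luciferase light is scored as toxicity; potency is the fitted concentration of half-maximal effect; % is set by controls: 0 for no effect and ±100 for the full control effect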
#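 Luminescence readout: signal drop marks cytotoxicity. Plated cells grew 12 h at 37 °C, 5% CO2, received 23 nL compound for 24 h, then got luciferase reagent, read after 12 min at RT.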
# GLP1R ag: agonists of human GLP-1 receptor; P43220; HEK293 GLP-1R CRE-luciferase, luminescence, 4-6 h; cells express a hypersensitive GLP-1R form; Potency, µM (top dose mostly 45.6 µM), inactives show at the highest dose activation, hits mostly activators; actives 0.007% (n = 380,000); AID 624172; note: potency is the fitted concentration of half-maximal effect; % of control where 0% means no effect
# KCNH2 WT inh: blocks the wildtype human KCNH2 potassium channel. Q12809. U2OS, BacMam KCNH2, thallium flux FluxOr; stronger effect = lower value. activity change, % at 1.84 µM. actives 0.37% (n = 340,000). AID 720551;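 active = maximum activity change below -70%; inconclusive = maximum activity change between -70% and -50%; inactive = maximum activity change above -50%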; note: % is set by controls: 0 for no effect and ±100 for the full control effect
#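 U2OS cells were transduced with wild-type KCNH2 virus (2.03 x 10^8 / mL) for 4 h at room temperature, then cultured overnight at 37 C. Thallium flux was read with FluxOr dye. Rate constants were normalized to DMSO controls.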
# GLS inhibitor: glutaminase GLS (human) inhibition; O94925; GLS enzymatic activity, qHTS titration; Potency, µM (top dose mostly 45.5 µM), inactives show top-dose activity change, negative = inhibition, most hits filed as inhibitors; actives 0.21% (n = 410,000); note: potency is the fitted concentration of half-maximal effect; % is set by controls: 0 for no effect and ±100 for the full control effect
#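 Compounds were pin-transferred onto hKGA, after which L-glutamine (1 mM solution) and a detection mix of glutamate oxidase, HRP and Amplex Red were added. Initial and 30 min RT fluorescence reads were collected.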
# An asterisk follows results filed as active; ? = inconclusive; · = not tested or not shown; ! = not confirmed by another sample. Unless noted, calls come from the whole dose curve; as a rule, active = well fitted curve in the direction sought with a large enough effect; inconclusive = small, poorly fitted or top-dose-only effect, or another doubt; inactive = no such curve, though single readings can be large; an effect the other way counts as inactive or inconclusive.
SMILES,GLP1R inv ag,KCNH2 3.1 inh,HEK293 tox,GLP1R ag,KCNH2 WT inh,GLS inhibitor
COc1cccc(Nc2nc3cc(Cl)c(Cl)cc3nc2-n2nc(C)cc2C)c1,5%,·,5%,·,·,-3%
Cc1ccc2nc(SCC(=O)Nc3cc(C(F)(F)F)ccc3N3CCOCC3)[nH]c2c1,1.3µM*,-20,?,17%,-7,3%
CC(C)[C@H](CO)N(Cc1cccc(F)c1)c1nc(Nc2cccc(Cl)c2)c2ncn(C(C)C)c2n1,4µM*,8,18%,2%,-7,-4%
CCN(CC)S(=O)(=O)c1cc(-c2nnc(Nc3ccc(OC)c(C(N)=O)c3)c3ccccc23)ccc1C,?,·,-22%,·,·,11%
Cc1cc(C)c(NC(=O)c2ncoc2-c2ccco2)c(C)c1,?,·,-7%,·,·,-8%
C=C(C)CNC(=S)N/N=C(\C)c1ccc(OC)cc1,5.6µM*,7,?,-1%,-2,5%
C=CCN(CC=C)C(=S)NC(=O)c1ccc(OC)cc1,?,4,0.63µM*,1%,-19,-9%
COc1ccccc1C=NNC(=O)NN=Cc1ccccc1OC,?,2,-18%,22%,-2,-2%
CCOc1ccccc1CNC(=O)c1nc(-c2ccc(Cl)cc2)n2c1CCCCC2,-16%,·,5%,·,·,4%
O=C(CN1CCN(S(=O)(=O)N2CCCCCC2)CC1)Nc1ccc(F)cc1,?,-14,-27%,9%,10,-4%
Cc1c(N=C2SCC(=O)N2/N=C\c2ccc(Br)cc2)c(=O)n(-c2ccccc2)n1C,8.9µM*,1,14%,0%,3,-9%
CC(O)CNCc1ccc(-c2ccccc2)cc1 (configuration not stated),0%,4,6%,2%,-1,-4%
COc1cccc(C2=Cc3ccc(F)cc3C(CC(C)=O)N2c2ccc(C#CC3(O)CCCCC3)cc2)c1 (configuration not stated),5µM*,·,5%,0%,·,8%
CN(Cc1nc2ccccc2c(=O)[nH]1)C(=O)c1ccccc1OCc1ccc(Cl)cc1,?,16,-5%,16%,-11,0%
O=C(CSc1cccc[n+]1[O-])Nc1ccccc1Oc1ccccc1,?,-4,0.79µM*,3%,8,0%
COc1cccc(OCc2cc(=O)n3c(-c4ccccc4)csc3n2)c1,5%,·,0%,·,·,-4%
O=[N+]([O-])c1ccc(OC/C=C2\Oc3ccc([N+](=O)[O-])cc3C2N2CCOCC2)cc1 (configuration not stated),?,-27,-24%,13%,14,-11%
CNc1n[nH]c(=S)s1,2%,-1,-7%,-5%,-3,14µM*
Cc1cc(NS(=O)(=O)c2cn(C)nc2C)no1,0%,-2,1%,-6%,-135*,0%
c1ccc(CNc2nc(CN3CCOCC3)nc3scc(-c4ccccc4)c23)cc1,0%,4,-2%,8%,0,-8%
O=C(NCCc1ccc(Cl)cc1)c1ccc(=O)[nH]c1,5%,9,1%,2%,-1,-5%
CCc1ccc(C(=O)Nc2cccc(-c3nc4cc(C(C)C)ccc4o3)c2)cc1,11%,·,3%,-1%,·,-2%
COc1ccc(C(=O)Nc2ccnn2C2CCN(C(=O)C3CCOC3)CC2)cc1 (configuration not stated),-6%,-3,-13%,0%,-5,14%
CC(C)(C)C1CCC2(CC1)C(C#N)=C(SCC(=O)NC1CCCCC1)NC(=O)C2C#N (configuration not stated),8.9µM*,-2,-30%,-2%,16,4%
Cc1cc2c(cc1C)CSC(c1ccccc1OC(=O)C(C)(C)C)SC2,10µM*,-15,24%,-4%,-2,-6%
SMILES,GLP1R inv ag,KCNH2 3.1 inh,HEK293 tox,GLP1R ag,KCNH2 WT inh,GLS inhibitor
Fc1ccc(CN2CCN(c3ncnc4scc(-c5ccc(F)cc5)c34)CC2)cc1,?,-23,-7%,6%,26,0%
Cn1cc(CN2CCCCC2CO)c(-c2ccc(Oc3ccccc3)cc2)n1 (configuration not stated),10µM*,-4,-9%,19%,9,1%
CCOC(=O)C1=C(CN(CC)Cc2ccccc2)NC(=O)NC1c1ccc(OC)cc1 (configuration not stated),?,·,-7%,·,·,-11%
CC(C)CC(NC(=O)C1CCC(C)CC1)C(=O)OCC(=O)c1ccc(Cl)cc1 (configuration not stated),15%,·,5%,0%,·,-14%
CC1(C(=O)NS(=O)(=O)c2cccc(C#N)c2)CCN1C(=O)CCc1ccccc1 (configuration not stated),-9%,·,2%,-1%,·,5%
COc1ccccc1N=CC=C1OC(C)(C)C(C)(C)O1,2.2µM*,-10,16%,0%,4,-1%
COc1ccccc1C(=O)NC1=NC(c2ccc(Br)cc2)CC(=O)N1 (configuration not stated),1%,·,-4%,·,·,1%
CCN(CC)CCCNC(=O)C(C)n1nc(C)c2sc3ccccc3c2c1=O (configuration not stated),?,-13,-19%,-9%,2,13%
CCOc1ccc(CNC(=O)c2oc3c(c2C)-c2nn(Cc4cccc(Cl)c4)cc2CC3)cc1,11µM*,·,-11%,·,·,-27%
Fc1ccc(C2N(c3ccccc3)C(=S)N3CCCN23)cc1 (configuration not stated),?,-100*,3%,7%,-110*,11%
COc1ccccc1N1CCN(c2ccc(-c3nc(-c4ccccc4)no3)cc2[N+](=O)[O-])CC1,12%,·,5%,·,·,6%
CCCOc1ccc(C(=O)Nc2cc(-c3nc4ccccc4[nH]3)ccc2C)cc1,7.1µM*,·,-6%,·,·,-2%
CC1CCCN(C(c2cccs2)c2nnnn2Cc2ccccc2)C1 (configuration not stated),11µM*,-3,-3%,6%,-14,4%
N/C(CCS(=O)(=O)c1ccc(Cl)cc1)=N\OC(=O)c1ccccc1C(F)(F)F,?,-5,10µM*,31%,-12,-1%
CCn1c(C(=O)NCCc2ccc(S(N)(=O)=O)cc2)cc2sc(Cl)cc21,-13%,·,0%,·,·,7%
COC(=O)c1ccc(NC(=O)CN2CCN(S(=O)(=O)c3ccc(Br)cc3)CC2)cc1,3.5µM*!,7,-21%,-1%,-1,0%
